This excerpt belongs to a sample that is enriched for hits.
TTR transcr act = TTR transcription activation, primary screen; SH-SY5Y TTR promoter Gaussia luciferase, luminescence; 100% = recombinant luciferase protein wells; activation, % at 16.7 µM; hit rate 1.3% among 92,000; AID 1117267;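 active means activation above the mean of all tested compounds plus 3 SD, cut at about 9.5% in these data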;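 further: cells exposed to compounds for one day before reading; 0% = median of all test compound wells on the plate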
HuH7 TTR inh = decreases TTR transcription in HuH7 cells in activator counter-screen; shares compounds with TTR transcr act; inhibition, % at 16.7 µM; HuH7 TTR promoter-Gaussia luciferase reporter, luminescence; AID 1117279; hit rate 4% among 1,100;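 active means average inhibition above the solvent-only control wells' mean plus 3 SD, cut at about 15% in these data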;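 further: 0% = cells with DMSO only and 100% = cells with inhibitor control FD; inhibitors lower well luminescence so higher value means more inhibition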
TTR up confirm = confirmation of human transthyretin transcription activators; shares compounds with TTR transcr act; SHSY5Y TTR promoter Gaussia luciferase, luminescence; 100% = purified Lucia enzyme wells, no cells; activation, % at 16.7 µM; 1,100 tested, under 10 active;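 active means mean activation above a set limit taken from the earlier primary screen, cut at about 11% in these data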;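 further: 0% = DMSO-treated cells and 100% = recombinant Lucia luciferase without cells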
Starred values were filed as active, the others as inactive.

SMILES	TTR transcr act	others
C[C@H](CO)N1C[C@H](C)[C@@H](CN(C)S(=O)(=O)c2ccccc2)OCc2cn(nn2)CCCC1=O	-2
CC(=O)O[C@H]1CC[C@]2(C)C3CC[C@]4(C)[C@@H]([C@H](C)/C=C/[C@H](C)C(C)C)CC[C@H]4[C@@]34C=C[C@]2(C1)N(C(=O)c1ccccc1)O4 (stereo not given in full)	-2
CCC1CCc2sc(C(=O)Nc3cc(S(=O)(=O)N4CCOCC4)ccc3OC)cc2C1 (stereo not given)	0
O=C(Nc1ccccc1)NC1CCCCCCC1	-1
CN(C)CCCNC(=O)C[C@@H]1CC[C@@H]2[C@H](COc3ccc(NC(=O)c4cccc(F)c4)cc3C(=O)N2C)O1	0
CC#CC(=O)N[C@H]1CC[C@@]23CCCN2C(=O)CCC[C@H]3[C@H]1C	-2
COc1ccc(/C=C/C(=O)NC2=NCCS2)c(OC)c1	-1
CCOC(=O)[C@@]12CCC3=C1N(CCC3)C(=O)[C@H](CC(=O)NCCCCc1ccccc1)C2	-1
CCOC(=O)[C@H]1[C@H]2COc3ccc(Cl)cc3[C@@H]2N2C(=O)c3ccc(C)cc3NC(=O)[C@@]12C	13*	HuH7 TTR inh=-10;TTR up confirm=-1
COC(=O)[C@]12C[C@H](CC(=O)NCCCCc3ccccc3)C(=O)N(Cc3ccc4c(c3)OCO4)C1=C[C@H](C(C)C)O[C@@H]2C1CC1	0
C/C(=N\NC(=O)CSc1nc(C)cc(C)n1)c1cccs1	0
Cc1nn(Cc2ccccc2)c(Cl)c1C(=O)NCCc1ccc(Cl)cc1	-1
C=CCN1C(C(=O)OCC)CSCCS1(=O)=O (stereo not given)	1
COc1ccc(-n2c(C)cc(C(=O)COC(=O)Cn3cnc4ccccc43)c2C)cc1	-3
CCCn1nc2cc(C(=O)NCc3ccccc3OC)ccc2c1OCC	0
O=C(NCc1ccccc1)N1CCC(Cc2ccccc2)CC1	0
Cc1cc(C)c(C)c(OCC(=O)O/N=C(\N)c2cccnc2)c1	-1
COC(=O)[C@]12C[C@H](CC(=O)NCCCCc3ccccc3)C(=O)N(Cc3ccco3)C1=C[C@H](C1CCCC1)O[C@@H]2C	2
O=C(Nc1nc2c(Br)cccc2s1)c1ccc2c(c1)OCCO2	-3
O=C(O)c1cc([N+](=O)[O-])ccc1-c1ccc([N+](=O)[O-])cc1C(=O)O	0
CC(=O)N/C(=C\c1ccccc1)C(=O)N1CCOCC1	-2
O=C(CSc1nnc(CNC(=O)c2ccccc2)o1)NCc1ccc2c(c1)OCO2	17*	HuH7 TTR inh=-16;TTR up confirm=0
CCOC(=O)c1cc(-c2ccccc2)n(CC(=O)O)c1C	11*	HuH7 TTR inh=-15;TTR up confirm=0
CCOC(=O)C(NC(=O)c1cccc(Cl)c1)(OCc1ccc(F)cc1)C(F)(F)F (stereo not given)	25*	HuH7 TTR inh=-9;TTR up confirm=-1
O=c1c([N+](=O)[O-])c(Cl)c2ccccc2n1Cc1ccccc1	-2
SMILES	TTR transcr act	others
COc1ccc(C(C)(NC(C)=O)c2nc(-c3cccc(C(=O)O)c3)cs2)cc1 (stereo not given)	10.0*	HuH7 TTR inh=-20;TTR up confirm=0
CCC(C)(C)n1nnnc1C(c1cc2cccc(C)c2[nH]c1=O)N1CCN(C(=O)c2ccco2)CC1 (stereo not given)	1
CC(=O)c1cnc2cc(-c3ccc(Cl)cc3)nn2c1C	12*	HuH7 TTR inh=13;TTR up confirm=-1
O=C(O)CSCC(=O)Nc1cccc2ccccc12	10.0*	HuH7 TTR inh=-6;TTR up confirm=0
CC(C)OC(=O)C1=CNCC(C)(C)c2c1[nH]c1cc(F)ccc21	-1
CCOC(=O)C(NC(=O)c1ccccc1)(OCC1(CC)COC1)C(F)(F)F (stereo not given)	-3
CCCC1CCC2(CC1)CCC2OC(=O)Nc1ccc2c(c1)OCO2 (stereo not given)	1
COCCNC(=O)C(c1ccc(F)cc1)N(CC1CCCO1)C(=O)CCC(=O)Nc1ccccn1 (stereo not given)	0
S=C(Nc1ccccc1Cl)OCCN1CCCC12CCC(c1ccccc1)CC2 (stereo not given)	2
Nc1[nH]c2cc(C(F)(F)F)ccc2c1C(=O)N1CCN(CCc2ccccc2)CC1	-1
O=C(CSC(=S)N1CCCC1)c1ccccc1	0
CCC(C)(C)n1nnnc1C(c1ccc(C)cc1)N1CCN(C(=O)c2ccco2)CC1 (stereo not given)	0
COc1cccc(N(C)C(=O)[C@@H](C2CC2)[C@@H](O)c2ccc(Cl)cc2)c1	-1
CCC[C@H]1[C@@H](N(C)CC2CCCCC2)CC[C@@]23CCCN2C(=O)CCC[C@@H]13	-1
COc1ccc(C2Nc3ccccc3C(=O)N2Cc2ccco2)cc1COc1c(C)cc(NC(C)=O)cc1C (stereo not given)	-3
COC(=O)c1ccc(NC(=O)COc2cccc(-n3cnnn3)c2)cc1	-2
Cn1c(=O)n(CCC(=O)O)c2ccccc21	-1
COc1ccccc1NC(=O)CN(C)S(=O)(=O)c1cc(C)ccc1OC	-2
COc1cccc(C(=O)n2ccc3ccc(-c4ccc5ccn(C(=O)c6cccc(OC)c6)c5c4)cc32)c1	0
CCCC1CCC2(CC1)CCC2OC(=O)Nc1cccc(C(F)(F)F)c1 (stereo not given)	0
C[C@H]1CCC[C@H](O)CC(=O)c2c(O)cc(O)cc2CC(=O)O1	-2
CCC[C@H]1[C@@H](OC(=O)NCc2ccccc2)CC[C@@]23CCCN2C(=O)CCC[C@@H]13	3
CCOC(=O)c1ccccc1S(=O)(=O)N1CCN(c2nc(-c3cccs3)nc3ccccc23)CC1	4
N/C(Cc1cccs1)=N\OC(=O)COc1ccccc1Cl	11*	HuH7 TTR inh=11;TTR up confirm=0
Cc1ccc(C)n1-c1ccc(C(=O)NCC2CCCO2)cc1 (stereo not given)	2
SMILES	TTR transcr act	others
CCOc1ccccc1N1CCN(C(=S)NC(=O)C23CC4CC(CC(C4)C2)C3)CC1	9.7*	HuH7 TTR inh=-22;TTR up confirm=0
CCOC(=O)c1ccc(O)c(-n2cc3c(c2-c2ccccc2)c(=O)n(C)c(=O)n3C)c1	1
COc1ccc(CNc2ncnc3cc(OC)c(OC)cc23)cc1	10*	HuH7 TTR inh=-18;TTR up confirm=1
Nn1c(SCC(=O)Nc2ccc3c(c2)OCO3)nncc1=O	-2
C[C@@H]1CCN(C2CC2)S(=O)(=O)c2c(cccc2N2CC[C@H](O)C2)O1	-1
COC(=O)c1sccc1NC(=O)Nc1cccc(OC)c1	10.0*	HuH7 TTR inh=-7;TTR up confirm=0
O=C1CC(NNc2ccccc2)C(=O)N1c1ccccc1 (stereo not given)	11*	HuH7 TTR inh=2;TTR up confirm=-1
CN1C2=N[C@@H](c3ccc4ccccc4c3)CC(=O)N2/C(=C\c2ccccc2)[C@H]1c1ccccc1	-1
CC(C)N1CCCCC(NC(=O)c2ccc(Cl)cc2Cl)C1=O (stereo not given)	-2
O=C(c1ccco1)N1CCN(C2CC(=O)N(c3ccc(F)c(Cl)c3)C2=O)CC1 (stereo not given)	10*	HuH7 TTR inh=-1;TTR up confirm=0
COc1cccc(OC)c1C(=O)OCC(=O)Nc1cccnc1Cl	-1
Cc1ccc(C(=O)O)cc1-c1ccc(/C=C2/NC(=O)N(c3ccccc3)C2=O)o1	-1
Cc1cc(C)n2nc(C(=O)OCC(=O)Nc3ccc4c(c3)OC(F)(F)O4)nc2n1	-1
Oc1ccc(Cl)cc1CNCc1ccc(F)c(F)c1	2
O=C(O)CSC(=S)N1CCCC1	10*	HuH7 TTR inh=-5;TTR up confirm=0
CC(=O)Nc1ccc(C(=O)NCCN2CCOCC2)cc1	-1
O=C(OCC#CCSc1nnc(-c2c[nH]c3ccccc23)o1)c1ccc(F)cc1	0
CC1(C)CC(=O)C=C(c2ccc(OC(F)(F)F)cc2)C1	12*	HuH7 TTR inh=-5;TTR up confirm=-1
CCCCN1CN2CCc3ccccc3C2CS1(=O)=O (stereo not given)	4
Cc1cccc2cc(C(c3nnnn3C(C)(C)C)N(Cc3ccco3)CC3CCCO3)c(=O)[nH]c12 (stereo not given)	-2
COc1cccc(C(C)(O)c2nc(-c3cccc(C(=O)O)c3)cs2)c1 (stereo not given)	2
